Measurements: PubChem BioAssay (EPA / NIEHS)
Records with an inconclusive call do not appear. The source made the active and inactive calls. The calls were made as follows, unless noted: active = hit-call score of the fitted dose curve at least 0.9, where 1 is the maximum; inconclusive = response in the unintended direction; inactive = score below 0.9.

Legend:
[1] = ATG_TCF_b_cat_CIS: Attagene CIS-FACTORIAL HepG2 Assay for human T-Cell-Factor with beta-catenin (TCF/b-cat) (AID 2282965; active = hit-call score of the fitted dose curve at least 0.9, where 1 is the maximum; inactive = score below 0.9); conditions: HepG2 TCF/beta-catenin cis-reporter transcription, actives raise or lower the signal
Procedure, shortened: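 Endogenous TCF/LEF activity read as reporter transcript level via RT-PCR and capillary electrophoresis fluorescence in transfected HepG2, 24 h exposure; gain or loss of signal fitted against DMSO controls.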

[2] = ATG_TGFb_CIS: Attagene CIS-FACTORIAL HepG2 Assay for human Transforming Growth Factor (TGF) (AID 2282967; active = hit-call score of the fitted dose curve at least 0.9, where 1 is the maximum; inactive = score below 0.9); conditions: HepG2 Attagene CIS TGFb reporter, mRNA transcription; actives raise or lower the signal
Procedure, shortened: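 After a 24-hour incubation with compound, transfected HepG2 cells were lysed for RNA; reporter cDNA was amplified, fluorescently end-labeled and separated by CE. DMSO served as baseline for bidirectional fits.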

[3] = ATG_VDRE_CIS: Attagene CIS-FACTORIAL HepG2 Assay for human Vitamin D Receptor Element (VDRE) (AID 2282968; active = hit-call score of the fitted dose curve at least 0.9, where 1 is the maximum; inactive = score below 0.9); conditions: HepG2 VDRE cis-reporter transcription, actives raise or lower the signal
Procedure, shortened: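 In transiently transfected HepG2 liver cells, gain or loss of reporter mRNA after 24 h exposure is scored relative to DMSO, using fluorescence detection by capillary electrophoresis of RT-PCR products.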

[4] = target: Nuclear receptor subfamily 1 group I member 3 (Homo sapiens) (UniProt Q14994); experiment: ATG_CAR_TRANS: Attagene TRANS-FACTORIAL HepG2 Assay for human Constitutive Androstane Receptor (CAR) (AID 2282969); conditions: HepG2 Attagene TRANS-FACTORIAL CAR reporter;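 also: activators raise reporter mRNA above DMSO so AC50 marks induction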
Procedure, shortened: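 Readout is reporter mRNA induction, quantified by fluorescent primer extension and capillary electrophoresis after RT-PCR. Cells were HepG2 transiently carrying chimeric NR-Gal4 constructs with GAL4-UAS reporters, treated for 24 h; activity scored upward from DMSO.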

[5] = target: X-box-binding protein 1 (Homo sapiens) (UniProt P17861); experiment: ATG_Xbp1_CIS: Attagene CIS-FACTORIAL HepG2 Assay for human X-box Binding Protein 1 (XBP1) (AID 2282972; active = hit-call score of the fitted dose curve at least 0.9, where 1 is the maximum; inactive = score below 0.9); conditions: HepG2 XBP1 cis-element reporter, Attagene multiplex; actives raise or lower the signal
Procedure, shortened: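 HepG2 cells transiently transfected with cis-regulated multiple reporter transcription units; endogenous transcription factor activity measured 24 hours after chemical dosing. Reporter mRNA quantified by RT-PCR, 6-FAM primer extension, HpaI digestion and capillary electrophoresis; bidirectional fitting versus DMSO.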

[6] = ATG_GAL4_TRANS: Attagene TRANS-FACTORIAL HepG2 Assay for GAL4 (Internal Marker) (AID 2282976); conditions: HepG2 Attagene TRANS GAL4 internal marker reporter
Procedure, shortened: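 In transfected human HepG2 liver cells dosed 24 h, GAL4 reporter mRNA serves as a baseline marker. Detection by RT-PCR with fluorescent capillary electrophoresis, activity fitted upward relative to DMSO.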

[7] = target: Hepatocyte nuclear factor 4-alpha (Homo sapiens) (UniProt P41235); experiment: ATG_HNF4a_TRANS: Attagene TRANS-FACTORIAL HepG2 Assay for human Hepatocyte Nuclear Factor 4 alpha (HNF4a) (AID 2282982); conditions: HepG2 HNF4a transactivation reporter, mRNA readout
Procedure, shortened: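 Transfected HepG2 reporter cells are dosed for 24 h; reporter RNA is reverse-transcribed, amplified, fluorescently labelled and HpaI-digested before CE sizing. Positive-direction fit against DMSO.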

[8] = ATG_M_06_TRANS: Attagene TRANS-FACTORIAL HepG2 Assay for M06 Transcription Factor (Internal Marker) (AID 2282983); conditions: HepG2 Attagene TRANS M06 internal marker reporter
Procedure, shortened: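 Cells: HepG2, transient multi-reporter transfection. Exposure: 24 h. Detection: RT-PCR, 6-FAM labelling, HpaI digestion (2 h, 37 °C), capillary electrophoresis. Baseline: DMSO.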

[9] = ATG_M_32_TRANS: Attagene TRANS-FACTORIAL HepG2 Assay for M32 Transcription Factor (Internal Marker) (AID 2282984); conditions: HepG2 Attagene TRANS M32 internal marker reporter;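 also: transcript level of a background control reporter unit measured by RT-PCR and capillary electrophoresis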
Procedure, shortened: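 Using transiently transfected HepG2 cells exposed to test chemicals for 24 h, reporter transcripts are converted to labelled cDNA fragments and quantified by capillary electrophoresis. DMSO defines the activity baseline.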

[10] = target: Transcriptional activator Myb (Homo sapiens) (UniProt P10242); experiment: ATG_Myb_CIS: Attagene CIS-FACTORIAL HepG2 Assay for human Myeloblastosis (Myb) Proto-Oncogene Transcription Factor (AID 2282986; active = hit-call score of the fitted dose curve at least 0.9, where 1 is the maximum; inactive = score below 0.9); conditions: HepG2 Attagene CIS-FACTORIAL Myb reporter transcription; actives raise or lower the signal
Procedure, shortened: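 Multiplexed cis-reporter system in HepG2: transient transfection, 24 h treatment, mRNA readout by RT-PCR and capillary electrophoresis. Both increases and decreases are scored versus DMSO negative control.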

Measured: outcome

Chain of Hepatocyte nuclear factor 4-alpha (Homo sapiens) (P41235 whole entry, looked up): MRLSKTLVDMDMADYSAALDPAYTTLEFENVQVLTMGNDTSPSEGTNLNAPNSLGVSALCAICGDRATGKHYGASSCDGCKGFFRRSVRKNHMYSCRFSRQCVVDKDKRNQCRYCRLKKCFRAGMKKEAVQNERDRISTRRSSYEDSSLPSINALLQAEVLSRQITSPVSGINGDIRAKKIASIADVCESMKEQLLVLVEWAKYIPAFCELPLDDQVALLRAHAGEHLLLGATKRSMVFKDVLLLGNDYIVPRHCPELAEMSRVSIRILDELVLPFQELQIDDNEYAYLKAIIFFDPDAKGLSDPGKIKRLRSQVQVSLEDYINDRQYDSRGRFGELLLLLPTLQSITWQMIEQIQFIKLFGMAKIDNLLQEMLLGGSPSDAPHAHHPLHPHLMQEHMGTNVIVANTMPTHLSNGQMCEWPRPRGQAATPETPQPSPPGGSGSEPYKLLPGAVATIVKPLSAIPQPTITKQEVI
Chain of Transcriptional activator Myb (Homo sapiens) (P10242 whole entry, looked up): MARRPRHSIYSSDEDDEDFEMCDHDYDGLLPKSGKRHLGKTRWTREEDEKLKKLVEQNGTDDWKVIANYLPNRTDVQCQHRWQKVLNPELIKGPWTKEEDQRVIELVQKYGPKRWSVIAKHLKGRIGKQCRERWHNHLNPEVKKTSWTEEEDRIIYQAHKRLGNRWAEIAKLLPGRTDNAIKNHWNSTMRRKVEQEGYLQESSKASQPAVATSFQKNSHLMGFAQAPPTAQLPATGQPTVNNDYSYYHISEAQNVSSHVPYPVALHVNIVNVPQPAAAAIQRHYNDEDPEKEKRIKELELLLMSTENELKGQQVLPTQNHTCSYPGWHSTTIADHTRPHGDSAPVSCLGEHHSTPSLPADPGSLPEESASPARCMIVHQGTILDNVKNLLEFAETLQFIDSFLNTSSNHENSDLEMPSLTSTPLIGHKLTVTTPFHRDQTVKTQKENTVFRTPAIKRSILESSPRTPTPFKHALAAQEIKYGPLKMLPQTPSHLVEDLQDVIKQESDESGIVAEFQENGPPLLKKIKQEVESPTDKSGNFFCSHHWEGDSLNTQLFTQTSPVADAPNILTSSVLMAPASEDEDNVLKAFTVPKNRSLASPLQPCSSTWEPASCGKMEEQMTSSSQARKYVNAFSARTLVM
Chain of X-box-binding protein 1 (Homo sapiens) (P17861 whole entry, looked up): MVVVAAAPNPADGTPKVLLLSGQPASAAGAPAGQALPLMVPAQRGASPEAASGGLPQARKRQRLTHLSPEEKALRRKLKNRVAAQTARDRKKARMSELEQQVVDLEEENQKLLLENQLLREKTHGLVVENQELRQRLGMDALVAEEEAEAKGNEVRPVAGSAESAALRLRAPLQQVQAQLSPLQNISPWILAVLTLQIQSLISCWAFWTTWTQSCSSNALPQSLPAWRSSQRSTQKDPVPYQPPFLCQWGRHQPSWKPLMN
Chain of Nuclear receptor subfamily 1 group I member 3 (Homo sapiens) (Q14994 whole entry, looked up, the tested form may be a part): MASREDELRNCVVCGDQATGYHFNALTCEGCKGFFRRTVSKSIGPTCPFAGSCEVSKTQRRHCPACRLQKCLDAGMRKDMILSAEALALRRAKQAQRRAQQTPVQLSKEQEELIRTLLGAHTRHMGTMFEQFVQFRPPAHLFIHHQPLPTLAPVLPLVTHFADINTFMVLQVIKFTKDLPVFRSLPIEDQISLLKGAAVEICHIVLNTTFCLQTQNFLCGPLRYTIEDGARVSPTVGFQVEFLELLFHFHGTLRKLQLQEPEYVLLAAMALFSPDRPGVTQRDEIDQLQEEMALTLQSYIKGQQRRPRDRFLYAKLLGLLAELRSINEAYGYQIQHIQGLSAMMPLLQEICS

CC(O)CNCC(C)O (stereo not given)
inactive: all assays above
